Data from PubChem BioAssay AID1159580 (chemical genetic matrix, 2015).
About 2,000 (36%) of roughly 5,500 compounds were called active. Roughly 18% stayed inconclusive and do not appear here. Cut-off read from the data, not from the text of the source: active = normalized growth mostly below about 0.91 (no sharp cut-off); inconclusive = no clear call, values can overlap the other calls; inactive = mostly above about 0.92. The list shows a part of the results.

Test: chemical genetic growth profiling, strain panel (AID 1159580);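 note: tested at 20 µM; growth read once vehicle control cultures reached saturation at 30 °C; 1 = growth at the plate median or of vehicle wells; lower values mean less growth of the strain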
Conditions: S. cerevisiae deletion strains, growth OD

Measured: normalized growth

CC12CCC(OC(=O)c3ccccc3)CC1CCc1ccccc12 (configuration not stated)
inactive: locus YAL021C, strain ccr4, stronger effect = lower value 0.986 | locus YAL026C, strain drs2, stronger effect = lower value 0.99 | locus YAL030W, strain snc1, stronger effect = lower value 0.999 | locus YBL061C, strain skt5, stronger effect = lower value 0.995 | locus YBR009C, strain hhf1, stronger effect = lower value 1 | locus YBR023C, strain chs3, stronger effect = lower value 0.995 | locus YBR171W, strain sec66, stronger effect = lower value 0.968 | locus YBR231C, strain swc5, stronger effect = lower value 0.939 | locus YBR279W, strain paf1, stronger effect = lower value 1.01 | locus YCL011C, strain gbp2, stronger effect = lower value 1 | locus YCL016C, strain dcc1, stronger effect = lower value 0.991 | locus YCL061C, strain MRC1, stronger effect = lower value 0.998 | locus YCL069W, strain vba3, stronger effect = lower value 0.996 | locus YCR088W, strain abp1, stronger effect = lower value 0.984 | locus YDL005C, strain med2, stronger effect = lower value 0.987 | locus YDL040C, strain nat1, stronger effect = lower value 0.979 | locus YDR001C, strain nth1, stronger effect = lower value 0.985 | locus YDR069C, strain doa4, stronger effect = lower value 0.98 | locus YDR137W, strain rgp1, stronger effect = lower value 0.964 | locus YDR159W, strain sac3, stronger effect = lower value 0.99 | locus YDR195W, strain ref2 0.964 | locus YDR297W, strain sur2, stronger effect = lower value 0.995 | locus YDR334W, strain swr1, stronger effect = lower value 0.959 | locus YDR335W, strain msn5, stronger effect = lower value 0.997 | locus YDR392W, strain spt3, stronger effect = lower value 0.866 | locus YEL003W, strain gim4, stronger effect = lower value 0.985 | locus YEL037C, strain rad23, stronger effect = lower value 0.991 | locus YER015W, strain faa2, stronger effect = lower value 0.998 | locus YER111C, strain swi4, stronger effect = lower value 0.988 | locus YER155C, strain BEM2 (second series), stronger effect = lower value 0.967 | locus YFR010W, strain ubp6, stronger effect = lower value 0.992 | locus YGL167C, strain pmr1, stronger effect = lower value 0.981 | locus YGL173C, strain kem1, stronger effect = lower value 0.987 | locus YGL227W, strain vid30, stronger effect = lower value 0.986 | locus YGL240W, strain doc1, stronger effect = lower value 0.952 | locus YGL253W, strain hxk2, stronger effect = lower value 1.01 | locus YHR013C, strain ard1, stronger effect = lower value 0.855 | locus YHR027C, strain rpn1, stronger effect = lower value 0.999 | locus YHR142W, strain chs7, stronger effect = lower value 1.01 | locus YJL092W, strain hpr5, stronger effect = lower value 0.989 | locus YJL095W, strain BCK1 (second series), stronger effect = lower value 1 | locus YJL115W, strain asf1, stronger effect = lower value 0.989 | locus YJL129C, strain trk1, stronger effect = lower value 0.999 | locus YJL154C, strain vps35, stronger effect = lower value 0.992 | locus YJL164C, strain tpk1, stronger effect = lower value 0.989 | locus YJL166W, strain qcr8, stronger effect = lower value 1 | locus YJL187C, strain SWE1, stronger effect = lower value 1 | locus YKL160W, strain elf1, stronger effect = lower value 1 | locus YKR026C, strain gcn3, stronger effect = lower value 0.965 | locus YKR091W, strain srl3, stronger effect = lower value 0.984 | locus YLL001W, strain dnm1, stronger effect = lower value 1.01 | locus YLL026W, stronger effect = lower value 0.993 | locus YLL041C, strain sdh2, stronger effect = lower value 0.994 | locus YLR027C, strain aat2, stronger effect = lower value 1.01 | locus YLR221C, strain rsa3, stronger effect = lower value 1 | locus YLR258W, strain gsy2, stronger effect = lower value 1 | locus YLR262C, strain YPT6 (second series), stronger effect = lower value 1.04 | locus YLR320W, strain mms22, stronger effect = lower value 1 | locus YLR342W, strain FKS1, stronger effect = lower value 0.987 | locus YLR357W, strain rsc2, stronger effect = lower value 0.986 | locus YLR370C, strain arc18, stronger effect = lower value 0.995 | locus YLR384C, strain iki3, stronger effect = lower value 1 | locus YML120C, strain ndi1, stronger effect = lower value 1 | locus YMR058W, strain fet3, stronger effect = lower value 1 | locus YMR125W, strain sto1, stronger effect = lower value 0.975 | locus YMR129W, stronger effect = lower value 0.986 | locus YMR205C, strain PFK2, stronger effect = lower value 1.01 | locus YMR231W, strain pep5, stronger effect = lower value 0.99 | locus YNL071W, strain lat1, stronger effect = lower value 0.992 | locus YNL209W, strain ssb2, stronger effect = lower value 0.997 | locus YNL248C, strain rpa49, stronger effect = lower value 1.01 | locus YNL322C, strain KRE1 (second series), stronger effect = lower value 0.982 | locus YNR049C, strain mso1, stronger effect = lower value 0.994 | locus YOR001W, strain rrp6, stronger effect = lower value 0.999 | locus YOR070C, strain gyp1, stronger effect = lower value 1.01 | locus YOR080W, strain dia2, stronger effect = lower value 0.965 | locus YOR083W, strain WHI5, stronger effect = lower value 0.995 | locus YOR106W, strain vam3, stronger effect = lower value 1.01 | locus YOR265W, strain rbl2, stronger effect = lower value 0.998 | locus YOR270C, strain vph1, stronger effect = lower value 1.06 | locus YOR290C, strain snf2, stronger effect = lower value 0.955 | locus YPL051W, strain arl3, stronger effect = lower value 1 | locus YPL078C, strain atp4, stronger effect = lower value 1.01 | locus YPL106C, strain sse1, stronger effect = lower value 0.992 | locus YPL240C, strain hsp82, stronger effect = lower value 0.988
active: locus YEL061C, strain CIN8 (second series), stronger effect = lower value 0.841 | locus YER016W, strain bim1, stronger effect = lower value 0.907
